Measured values reported in the supplement of paper PMC11417369.
Over roughly 25,000 sequences, “ln(normalized median fluorescence intensity)” has its median near 6.7; the highest 2% begin near 10. The sample as a whole holds a higher share of the highest values than the screen did.

system: PfHDP1 homeodomain (GST-tagged); experiment: gcPBM binding intensity (ln(normalized median fluorescence intensity)); higher = stronger DNA binding
Method in brief: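 The binding buffer was 1× PBS containing 1% milk, 0.2 mg/ml BSA, 0.5% salmon testes DNA and 0.03% Triton X-100. In it, GST-tagged P. falciparum DNA-binding domains expressed in E. coli were applied for 1 h to an Agilent 4 × 180k array of primer-extended double-stranded 36-bp intergenic genomic probes plus negative controls. Binding intensity, read with Alexa488 anti-GST antibody and a 488 nm scan, is the highest Masliner-normalised natural-log median intensity across replicate spots of either probe orientation.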

Sequence | gcPBM binding intensity (ln)
ATATAAATATATTGCACACACAATTATTATTATTAT [CACACA_site7147] | 10.7
ATATAGATGCATAATACACACATCAGATAATTAACC [CACACA_site6871] | 6.96
CTTTTTTTAATATGCACACATATATTTTATATATTA [CACACA_site2077] | 10.3
ATATATATATTTATAGTGCATTTATATTAAAATATC [GTGCAC_site9818] | 8.5
TTTAATTATTAGTGTGCACACAACTATGAGTTTTTA [CACACA_site8997] | 10.8
ATTATTTATTATTTCTGTACGTATAAAAATAACATT [XGTACX_site1671] | 6.67
TTAATGTTATATGTGTGTACATATAAGTTTAGTAAA [XGTACX_site4651] | 6.53
GCTTATGCTCAATATTGTACTTTTTTTATTTATTCA [XGTACX_site8863] | 10.6
ATAAAGCCATACAATACACACATTTTACATGGGGGT [CACACA_site9072] | 7.27
TTTATATTTTAAAAAATAATATTATGTATTTTTAAA [TGCATGCA_negctrl_site507] | 6.01
GAATAAATTAAAAATGCACACTTTGATGGGTACATT [CACACA_site5220] | 8.68
AATAATACACAATTTTGTACGTATTTAAAATATATT [XGTACX_site45] | 6.74
GGCTTTTTTTAATATGCACACATATATTTTATATAT [CACACA_site8647] | 10.2
ATTTATGTTATATATACACACACAAAAGAAAAAAAA [CACACA_site8977] | 6.89
TATATACATATATATACACACATATATATATTTTAT [CACACA_site3788] | 6.65
TTATTTTATTTTTGTGCACACTGATAAATTGAAAAG [CACACA_site2949] | 11.2
ATAGGCACTTTTTGCACACGTATGAATAACAAAATA [CACACA_site5069] | 10.4
GTGTATTTGGTGCGCACACACATGCAAAAAGAAATA [CACACA_site4768] | 9.15
AGCATTTTTCATTTTGCACACATGTTTTATGTGTAT [CACACA_site3454] | 10.5
TATGGTTTTAAAAAATGTACGCAAGTGCGTTAATTT [XGTACX_site3945] | 7.62
TTCTTTATTATATGCACACGTACATATAATATATAT [CACACA_site2018] | 9.96
CGTATTATTTTATAAACACACAAGGGGGCATGTATA [CACACA_site6489] | 7.82
AATTTAATTTTTTCGTGTACTTATATAGGAGGTTTT [XGTACX_site8310] | 6.76

Sequence | gcPBM binding intensity (ln)
TTTTTTTTTTTTTTTGTGCACAATATAATTTTTAAT [GTGCAC_site9747] | 10.8
AAAATATAGGTATGCACACACATATACTTCTGTGCA [CACACA_site1409] | 10
ACCTATTTCAAACACACACACACACTAGCAAACATA [CACACA_site4695] | 7.26
ACAAAAAAATAAGGTGCACACAAAAAAAAAAAAAAA [CACACA_site8171] | 9.22
AAAATTAGGTATATATGTACATATATAAATATATAT [XGTACX_site3555] | 6.8
AAAAAACTATTATGTGCATGCACAAGTCAGGTAAAT [TGCATGCA_site791] | 11.3
AAAATAAATAAATACACACACACGAATATATATATA [CACACA_site1683] | 8.57
TGTGTCAAATAATTAATGTCATATATATTTTGTATA [CACACA_negctrl_site1479] | 6.11
ATTTTTATATAATGAACACACATATTATATCATTTA [CACACA_site1572] | 6.51
CACACCATATAATATATATATATGTATATATTTATA [CACACA_negctrl_site397] | 6.58
AAAATATAAATTCATGTGCACATATATATTTTGTTA [GTGCAC_site9782] | 10.7
AATATTTTAATGCACACACACAAAAAAAAAAAAAAA [CACACA_site7374] | 10.7
CATTTGCACACGCACACACACATAAAAAGAAAAATA [CACACA_site6297] | 10.8
ATTCTATTCTCCTTCACACACAAAAATATTTCATCA [CACACA_site2360] | 6.98
AAAAAAATAAATAAATGTACACATATATATATATAT [XGTACX_site4350] | 9.25
AATGAGGATATATACACACATACATTAAAAAAATAT [CACACA_site1849] | 6.67
GAGAAATGGGGACACACACACATATTATATATATAT [CACACA_site4943] | 8.53
TATTTTATATTTTATGCACACTTATAAGAAATATGT [CACACA_site5647] | 9.42
AAAAAAAATTAATTAGTGCAAAATATATACAAAATA [GTGCAC_site9762] | 10.4
TTATTTACTTATTGCACACATATAAAATATATTTAT [CACACA_site3101] | 10.7
AGTAAATAACACAAATATGAATGAAAAAAAAAATAT [GTGCAC_negctrl_site235] | 6.82
AATATATCATTATATAAACACACAATATGTTTTTTA [CACACA_site9260] | 6.22
ATATATCTATAAAAGGCTTCCCACTTTTTTTGTCAA [TGCATGCA_negctrl_site332] | 6.39

Sequence | gcPBM binding intensity (ln)
ATTGTATGCACGTCTGCACACTTTTTTTTTTTTTTT [CACACA_site2082] | 11
TCCAATTCTTTATTTTGTACACATTATGTGCATATG [XGTACX_site6290] | 10.9
AAAAAAAAGTTAAGCACACACATGAATAAATAATAC [CACACA_site840] | 6.94
AAACATTAAAATAACTCACACATTTTTCTAGTCTTC [CACACA_site4612] | 6.19
TATAAAAATAAGCACACACACAAATATATATTTATT [CACACA_site922] | 6.77
AAAATTAAACTCACACCACACACAAAAAAAAAAAAA [CACACA_site8131] | 6.32
AATATAATAATATTTTGTACATATCCTATGTATGAG [XGTACX_site8601] | 6.5
CTTTTTTTAATGATAACACACATGTTGTGCATAGAC [CACACA_site3270] | 10.7
TTTAATTTTCGGTGTGCACACAACTATGAGTTTTTA [CACACA_site3034] | 11.2
ATCTGTACAGTTTTTGCACACATATAAATAAAAAAA [CACACA_site9198] | 10.7
TGTGCTCAAAATTATGCACACACCTAAAATTAATTT [CACACA_site8950] | 10.7
CATATATATTTGTTCACACACACACTAATAAAAAAA [CACACA_site8787] | 6.85
TTTTTTTTTTTTAATACACACATATTTATATTTATT [CACACA_site7802] | 6.63
TATAAATACATACATACACACATATATATATATATT [CACACA_site6116] | 6.81
ATCATTTGCTCACGCACACACACATAAAAAGAAAAA [CACACA_site4349] | 9.55
TATATGTAATATTATACATGCATACATAATATATAT [TGCATGCA_site558] | 6.52
GAATGCCTTGAAAATAGTACAATTAAGAAAAAATAC [XGTACX_site8002] | 6.53
GAAAAATTAATAAATAAACACACATATATATATATA [CACACA_site8835] | 9.29
TGTATTAAAAATTTGGTGCAACTTTTACATAATAAT | 10.8
ATAATAATATATATTACACACGCATCGTTCATTTAT [CACACA_site8752] | 7.06
AAGTGCATATTATTCACACATAATAATTGTATACCT [CACACA_site5965] | 10.5
CACATATACTTCTGTGCACACGAATATTTTTCTTCT [CACACA_site1408] | 11.2
AGGGAATATTTTTATGCATGTGCTTACACATTACAA [TGCATGCA_site830] | 6.83

Sequence | gcPBM binding intensity (ln)
AAAAAAATAAGGTGCACACAAAAAAAAAAAAAAAAA [CACACA_site812] | 9.95
TGAAATAAATAATGCACACTCTACAGATATACGTAT [CACACA_site5270] | 10.1
ATCAAACAAAAAATAAAAAAATGCGACATGTGTACA [TGCATGCA_negctrl_site164] | 7.34
TTTATTTATATTTATACACACAAACATAATACTACT [CACACA_site7039] | 6.82
CATATATGTTATATTTAACACACATATAAGGTACAT [CACACA_site8105] | 6.51
TAGAAGTACATATATGCATGTTAATTTTAAAGGAGG [TGCATGCA_site538] | 6.9
TGATATTTAAATTTTGCACACGCATATGAAATTAGG [CACACA_site1034] | 10.1
TTAAAGCTGACATATACACACATACATAAATTCATA [CACACA_site5377] | 6.75
TAATGTAAAATTTAGAGTACATAAAAAATTGGATGA [XGTACX_site7225] | 6.68
TCATACATTTTCCTTGCACACATTTATAATTAATGG [CACACA_site4511] | 8.55
TCATTGAAAATTGTTGCACACATAATAATTAAATAT [CACACA_site8554] | 9.46
GAATAAAAAATATATGTGCACATATAAACTTAAAAT [GTGCAC_site9554] | 10.7
CATCAATGCTAATTATGTACTTACATAAATAACCCT [XGTACX_site968] | 6.52
TTATTTACATCAAGTACATGCAGTAAAAAAAAAAAA [TGCATGCA_site351] | 6.41
GCTAAAAGTATATGCACACACATATAGATGCACATA [CACACA_site6868] | 10.7
AATTAAAAAGTTTTTAATGTTTTTAATTTTTTCCAC [XGTACX_negctrl_site423] | 5.99
TATTCGAACAAAAATACATGCACATATGCATAATAA [TGCATGCA_site171] | 10
TATATATATTAGTGTGCACACTTTTTATTTTTATCC [CACACA_site8506] | 10.5
AAAGAAATGAAATATACACACATACATAAATACATA [CACACA_site6081] | 6.68
ATTTAATACAAATACACACACAAATATGTACCTATA [CACACA_site7718] | 7.02
